# In article PMC7862700, “An all-to-all approach to the identification of sequence-specific readers for epigenetic DNA modifications on cytosine”:
# Experiments:
# Assay in all cases: DAPPL (digital affinity profiling via proximity ligation, sequencing); 10 mM Tris-HCl pH 7.5, 50 mM NaCl, 1 mM DTT, 4% glycerol, room temperature, 30 min; GST-TFs on glutathione beads, 16-mer random dsDNA library, 0.1% formaldehyde crosslink after washing; high values mean tight binding
# [1] = target: T1, FLI1 (Homo sapiens, UniProt Q01543 1-452); details: protein: recombinant; tags: N-terminal GST; dsDNA, one strand shown
# T1 sequence: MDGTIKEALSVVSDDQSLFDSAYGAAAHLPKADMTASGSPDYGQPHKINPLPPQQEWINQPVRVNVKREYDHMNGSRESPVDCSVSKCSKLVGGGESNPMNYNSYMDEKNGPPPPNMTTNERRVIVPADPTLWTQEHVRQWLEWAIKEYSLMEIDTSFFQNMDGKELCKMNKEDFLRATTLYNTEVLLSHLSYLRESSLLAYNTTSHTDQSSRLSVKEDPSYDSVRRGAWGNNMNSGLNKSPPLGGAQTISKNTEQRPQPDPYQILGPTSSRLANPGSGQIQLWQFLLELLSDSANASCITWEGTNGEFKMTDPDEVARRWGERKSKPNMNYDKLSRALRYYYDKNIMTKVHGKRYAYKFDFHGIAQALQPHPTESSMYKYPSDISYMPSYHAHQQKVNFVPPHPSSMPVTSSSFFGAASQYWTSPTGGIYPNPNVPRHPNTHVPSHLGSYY
# How it was run: (§1)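 Each value of binding signal is a hexamer's read frequency for a factor divided by the same hexamer's frequency in the tag-only sample. Barcoded, bead-captured GST fusions of human transcription factors made in yeast were pooled with that sample and incubated with 200 nmole of a random double-stranded 16-mer DNA library in Tris/NaCl/DTT/glycerol buffer at room temperature for 30 min. Washing, 0.1% formaldehyde crosslinking, proximity ligation, PCR and Illumina NextSeq500 sequencing followed.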
# [2] = target: T2, ELK1 (Homo sapiens, UniProt P19419 1-428); details: protein: recombinant; tags: N-terminal GST; dsDNA, one strand shown
# T2 sequence: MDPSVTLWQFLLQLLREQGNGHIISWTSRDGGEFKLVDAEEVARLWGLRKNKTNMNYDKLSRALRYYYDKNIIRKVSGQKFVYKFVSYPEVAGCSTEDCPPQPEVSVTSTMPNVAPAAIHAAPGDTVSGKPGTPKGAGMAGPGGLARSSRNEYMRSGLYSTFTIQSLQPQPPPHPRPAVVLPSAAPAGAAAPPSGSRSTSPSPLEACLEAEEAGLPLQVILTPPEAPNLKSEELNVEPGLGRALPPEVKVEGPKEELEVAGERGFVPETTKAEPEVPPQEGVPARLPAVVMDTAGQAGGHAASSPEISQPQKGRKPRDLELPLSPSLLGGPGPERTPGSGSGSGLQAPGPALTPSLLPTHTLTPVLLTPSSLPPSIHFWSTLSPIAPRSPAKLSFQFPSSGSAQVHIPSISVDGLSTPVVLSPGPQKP
# How it was run: as §1
# [3] = target: T3, GABPA (Homo sapiens, UniProt Q06546 1-454); details: protein: recombinant; tags: N-terminal GST; dsDNA, one strand shown
# T3 sequence: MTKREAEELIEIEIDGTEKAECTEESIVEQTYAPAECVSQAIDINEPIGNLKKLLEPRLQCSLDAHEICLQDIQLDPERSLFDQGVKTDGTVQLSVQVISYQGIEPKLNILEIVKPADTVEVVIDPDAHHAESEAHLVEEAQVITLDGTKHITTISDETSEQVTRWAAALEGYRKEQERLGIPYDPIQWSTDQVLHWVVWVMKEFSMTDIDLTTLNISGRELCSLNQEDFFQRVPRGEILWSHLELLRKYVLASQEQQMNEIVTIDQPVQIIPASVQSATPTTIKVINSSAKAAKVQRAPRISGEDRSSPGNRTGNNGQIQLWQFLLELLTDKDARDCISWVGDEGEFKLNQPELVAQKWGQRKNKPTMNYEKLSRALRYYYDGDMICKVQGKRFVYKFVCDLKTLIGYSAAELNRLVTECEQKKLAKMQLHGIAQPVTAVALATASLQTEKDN
# How it was run: as §1
# [4] = target: T4, ERG (Homo sapiens, UniProt P11308 1-479); details: protein: recombinant; tags: N-terminal GST; dsDNA, one strand shown
# T4 sequence: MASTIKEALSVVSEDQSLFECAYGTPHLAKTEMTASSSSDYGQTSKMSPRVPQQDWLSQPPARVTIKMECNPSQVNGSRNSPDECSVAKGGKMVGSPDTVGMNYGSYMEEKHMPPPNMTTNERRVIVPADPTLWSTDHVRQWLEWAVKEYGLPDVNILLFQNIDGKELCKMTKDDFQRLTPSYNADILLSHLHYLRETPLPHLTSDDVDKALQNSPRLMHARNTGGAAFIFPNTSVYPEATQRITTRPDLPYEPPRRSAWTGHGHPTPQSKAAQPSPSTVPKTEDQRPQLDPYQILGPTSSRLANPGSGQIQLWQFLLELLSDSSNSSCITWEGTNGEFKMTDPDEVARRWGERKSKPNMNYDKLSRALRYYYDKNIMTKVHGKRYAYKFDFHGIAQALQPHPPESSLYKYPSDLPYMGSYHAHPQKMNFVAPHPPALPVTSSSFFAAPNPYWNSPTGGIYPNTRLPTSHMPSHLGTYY
# How it was run: as §1
# [5] = target: ELF1 (Homo sapiens, UniProt P32519 1-619); details: protein: recombinant; tags: N-terminal GST; dsDNA, one strand shown
# ELF1, sequence (P32519 whole entry): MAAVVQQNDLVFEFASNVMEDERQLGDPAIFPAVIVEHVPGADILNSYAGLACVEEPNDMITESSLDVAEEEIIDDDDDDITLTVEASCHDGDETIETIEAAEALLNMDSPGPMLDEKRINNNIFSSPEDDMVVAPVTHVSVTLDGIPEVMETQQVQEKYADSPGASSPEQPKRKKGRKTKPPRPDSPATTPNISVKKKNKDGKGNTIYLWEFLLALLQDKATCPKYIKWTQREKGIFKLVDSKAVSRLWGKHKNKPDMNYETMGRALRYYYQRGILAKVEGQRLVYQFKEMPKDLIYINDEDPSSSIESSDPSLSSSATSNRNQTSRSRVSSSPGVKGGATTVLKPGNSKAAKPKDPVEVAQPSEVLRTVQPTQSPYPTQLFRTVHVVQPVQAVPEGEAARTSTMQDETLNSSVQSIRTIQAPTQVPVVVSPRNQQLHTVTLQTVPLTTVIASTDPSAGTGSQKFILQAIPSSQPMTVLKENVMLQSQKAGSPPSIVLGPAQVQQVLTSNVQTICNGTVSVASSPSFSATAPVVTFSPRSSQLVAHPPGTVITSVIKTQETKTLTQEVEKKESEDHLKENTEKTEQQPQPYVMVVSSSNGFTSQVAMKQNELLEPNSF
# How it was run: as §1
# [6] = target: T5, EHF (Homo sapiens, UniProt Q9NZC4 1-300); details: protein: recombinant; tags: N-terminal GST; dsDNA, one strand shown
# T5 sequence: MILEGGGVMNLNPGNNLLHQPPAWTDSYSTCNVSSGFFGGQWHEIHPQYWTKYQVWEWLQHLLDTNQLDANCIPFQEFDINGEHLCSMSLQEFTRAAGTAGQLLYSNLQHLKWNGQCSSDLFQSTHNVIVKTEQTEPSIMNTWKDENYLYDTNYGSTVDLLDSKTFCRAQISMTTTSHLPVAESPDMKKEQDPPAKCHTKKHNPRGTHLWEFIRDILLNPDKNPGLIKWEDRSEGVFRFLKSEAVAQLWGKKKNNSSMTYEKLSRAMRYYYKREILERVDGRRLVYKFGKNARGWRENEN
# How it was run: as §1
# [7] = target: SPI1 (Homo sapiens, UniProt P17947 1-270); details: protein: recombinant; tags: N-terminal GST; dsDNA, one strand shown
# How it was run: as §1
# [8] = target: SPIB (Homo sapiens, UniProt Q01892 1-262); details: protein: recombinant; tags: N-terminal GST; dsDNA, one strand shown
# SPIB, sequence (Q01892 whole entry): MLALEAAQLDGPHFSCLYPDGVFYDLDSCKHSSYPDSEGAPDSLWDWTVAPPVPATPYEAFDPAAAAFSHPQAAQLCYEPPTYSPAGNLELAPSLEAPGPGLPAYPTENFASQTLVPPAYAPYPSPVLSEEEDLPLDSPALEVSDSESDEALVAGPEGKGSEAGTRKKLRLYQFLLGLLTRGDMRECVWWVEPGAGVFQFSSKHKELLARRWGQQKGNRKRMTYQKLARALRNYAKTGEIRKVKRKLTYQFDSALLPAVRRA
# How it was run: as §1
# [9] = target: T6, ELK3 (Homo sapiens, UniProt P41970 1-407); details: protein: recombinant; tags: N-terminal GST; dsDNA, one strand shown
# T6 sequence: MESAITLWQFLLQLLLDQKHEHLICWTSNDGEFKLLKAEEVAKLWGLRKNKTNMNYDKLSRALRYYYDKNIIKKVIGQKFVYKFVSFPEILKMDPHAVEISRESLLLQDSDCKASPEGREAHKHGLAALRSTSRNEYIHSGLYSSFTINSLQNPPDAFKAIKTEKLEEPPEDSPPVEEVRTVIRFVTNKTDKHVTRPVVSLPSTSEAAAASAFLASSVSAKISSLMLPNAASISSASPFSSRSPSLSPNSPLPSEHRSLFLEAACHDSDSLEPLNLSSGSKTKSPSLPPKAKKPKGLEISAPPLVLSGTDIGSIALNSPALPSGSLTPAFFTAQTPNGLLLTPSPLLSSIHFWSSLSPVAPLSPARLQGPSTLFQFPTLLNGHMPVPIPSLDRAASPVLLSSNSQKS
# How it was run: as §1
# [10] = target: T7, FEV (Homo sapiens, UniProt Q99581 1-238); details: protein: recombinant; tags: N-terminal GST; dsDNA, one strand shown
# T7 sequence: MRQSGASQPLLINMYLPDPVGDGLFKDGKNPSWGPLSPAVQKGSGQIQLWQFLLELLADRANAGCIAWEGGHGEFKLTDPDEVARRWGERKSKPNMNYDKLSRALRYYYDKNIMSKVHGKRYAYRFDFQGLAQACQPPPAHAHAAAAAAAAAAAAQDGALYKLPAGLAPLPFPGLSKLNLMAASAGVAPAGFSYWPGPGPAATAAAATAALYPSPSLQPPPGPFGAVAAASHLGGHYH
# How it was run: as §1
# [11] = target: ETV5 (Homo sapiens, UniProt P41161 1-510); details: protein: recombinant; tags: N-terminal GST; dsDNA, one strand shown
# ETV5, sequence (P41161 whole entry): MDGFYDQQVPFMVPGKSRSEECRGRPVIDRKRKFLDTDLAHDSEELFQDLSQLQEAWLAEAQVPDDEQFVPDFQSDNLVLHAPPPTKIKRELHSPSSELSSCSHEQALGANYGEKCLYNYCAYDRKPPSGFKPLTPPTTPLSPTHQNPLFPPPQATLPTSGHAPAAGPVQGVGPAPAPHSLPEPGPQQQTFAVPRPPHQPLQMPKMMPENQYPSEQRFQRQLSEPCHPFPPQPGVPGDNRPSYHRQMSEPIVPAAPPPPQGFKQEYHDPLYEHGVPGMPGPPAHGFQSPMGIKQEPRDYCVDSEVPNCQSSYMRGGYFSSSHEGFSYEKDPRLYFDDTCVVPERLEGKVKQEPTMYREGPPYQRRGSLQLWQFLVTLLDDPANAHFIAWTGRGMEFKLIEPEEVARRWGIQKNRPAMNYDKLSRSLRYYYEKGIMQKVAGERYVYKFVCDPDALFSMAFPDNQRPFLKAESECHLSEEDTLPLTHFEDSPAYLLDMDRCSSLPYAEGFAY
# How it was run: as §1
# [12] = target: HSF1 (Homo sapiens, UniProt Q00613 1-529); details: protein: recombinant; tags: N-terminal GST; chain copies: 3; dsDNA, one strand shown
# HSF1, sequence (Q00613 whole entry): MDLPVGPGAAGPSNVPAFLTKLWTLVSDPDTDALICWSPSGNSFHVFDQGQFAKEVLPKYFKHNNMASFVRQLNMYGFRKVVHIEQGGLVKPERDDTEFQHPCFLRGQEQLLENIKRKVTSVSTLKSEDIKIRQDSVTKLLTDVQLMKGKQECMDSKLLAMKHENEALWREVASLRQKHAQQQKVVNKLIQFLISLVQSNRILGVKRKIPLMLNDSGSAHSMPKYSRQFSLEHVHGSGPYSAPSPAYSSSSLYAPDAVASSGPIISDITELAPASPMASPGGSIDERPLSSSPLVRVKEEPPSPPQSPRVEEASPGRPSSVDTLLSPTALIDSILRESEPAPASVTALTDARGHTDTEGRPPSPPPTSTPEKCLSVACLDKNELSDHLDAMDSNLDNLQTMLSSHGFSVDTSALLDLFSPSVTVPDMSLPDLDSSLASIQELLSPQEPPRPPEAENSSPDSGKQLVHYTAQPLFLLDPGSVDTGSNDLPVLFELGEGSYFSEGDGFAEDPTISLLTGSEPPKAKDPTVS
# How it was run: as §1
# [13] = target: T8, SPIC (Homo sapiens, UniProt Q8N5J4 1-248); details: protein: recombinant; tags: N-terminal GST; dsDNA, one strand shown
# T8 sequence: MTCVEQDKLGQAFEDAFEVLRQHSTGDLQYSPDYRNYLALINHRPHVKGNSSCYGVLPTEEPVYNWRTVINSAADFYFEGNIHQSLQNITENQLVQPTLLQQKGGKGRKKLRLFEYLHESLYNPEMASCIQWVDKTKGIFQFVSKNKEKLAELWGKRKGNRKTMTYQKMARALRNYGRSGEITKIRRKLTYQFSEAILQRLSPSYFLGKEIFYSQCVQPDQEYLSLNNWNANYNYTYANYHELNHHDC
# How it was run: as §1
# [14] = target: ELF4 (Homo sapiens, UniProt Q99607 1-663); details: protein: recombinant; tags: N-terminal GST; dsDNA, one strand shown
# ELF4, sequence (Q99607 whole entry): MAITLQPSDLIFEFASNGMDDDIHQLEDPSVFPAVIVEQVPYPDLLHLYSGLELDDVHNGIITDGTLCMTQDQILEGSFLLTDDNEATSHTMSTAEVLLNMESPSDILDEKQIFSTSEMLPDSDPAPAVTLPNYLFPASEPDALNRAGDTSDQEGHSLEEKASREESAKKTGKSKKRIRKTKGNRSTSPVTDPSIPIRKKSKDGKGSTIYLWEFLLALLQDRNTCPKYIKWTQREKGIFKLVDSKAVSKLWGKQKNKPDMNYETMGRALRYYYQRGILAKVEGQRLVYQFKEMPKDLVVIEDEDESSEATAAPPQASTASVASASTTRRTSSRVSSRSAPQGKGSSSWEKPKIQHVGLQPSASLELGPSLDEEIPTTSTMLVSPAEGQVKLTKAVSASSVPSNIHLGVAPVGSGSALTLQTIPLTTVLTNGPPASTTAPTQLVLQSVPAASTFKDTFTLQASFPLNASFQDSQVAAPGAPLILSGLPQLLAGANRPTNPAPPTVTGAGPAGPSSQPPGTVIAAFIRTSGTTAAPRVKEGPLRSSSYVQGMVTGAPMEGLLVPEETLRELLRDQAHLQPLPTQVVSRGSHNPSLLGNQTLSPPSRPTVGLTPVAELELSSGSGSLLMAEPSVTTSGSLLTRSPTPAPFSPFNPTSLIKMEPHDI
# How it was run: as §1
# [15] = target: T9, ELK4 (Homo sapiens, UniProt P28324-2 1-405); details: protein: recombinant; tags: N-terminal GST; dsDNA, one strand shown
# T9 sequence: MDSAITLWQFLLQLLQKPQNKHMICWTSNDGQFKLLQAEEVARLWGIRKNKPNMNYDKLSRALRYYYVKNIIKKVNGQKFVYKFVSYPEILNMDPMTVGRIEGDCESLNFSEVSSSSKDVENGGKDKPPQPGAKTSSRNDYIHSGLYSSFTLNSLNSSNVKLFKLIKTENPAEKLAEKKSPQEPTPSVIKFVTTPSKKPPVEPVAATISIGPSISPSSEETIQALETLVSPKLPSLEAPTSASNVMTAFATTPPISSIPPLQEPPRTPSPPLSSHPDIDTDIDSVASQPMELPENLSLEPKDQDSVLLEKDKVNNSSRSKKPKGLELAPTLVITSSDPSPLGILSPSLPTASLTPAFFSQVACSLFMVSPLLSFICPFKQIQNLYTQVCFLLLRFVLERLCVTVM
# How it was run: as §1
# [16] = target: T10, ETV2 (Homo sapiens, UniProt O00321 1-342); details: protein: recombinant; tags: N-terminal GST; dsDNA, one strand shown
# T10 sequence: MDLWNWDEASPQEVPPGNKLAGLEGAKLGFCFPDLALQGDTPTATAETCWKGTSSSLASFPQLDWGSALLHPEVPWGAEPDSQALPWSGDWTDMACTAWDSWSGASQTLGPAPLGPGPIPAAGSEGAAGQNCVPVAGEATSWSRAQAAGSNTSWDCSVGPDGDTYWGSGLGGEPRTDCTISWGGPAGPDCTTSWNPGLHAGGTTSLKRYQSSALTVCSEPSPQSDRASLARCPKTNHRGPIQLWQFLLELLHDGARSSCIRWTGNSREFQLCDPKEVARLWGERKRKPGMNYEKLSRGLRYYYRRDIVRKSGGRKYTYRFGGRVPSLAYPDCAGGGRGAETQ
# How it was run: as §1
# [17] = target: T11, ELF3 (Homo sapiens, UniProt P78545 1-371); details: protein: recombinant; tags: N-terminal GST; dsDNA, one strand shown
# T11 sequence: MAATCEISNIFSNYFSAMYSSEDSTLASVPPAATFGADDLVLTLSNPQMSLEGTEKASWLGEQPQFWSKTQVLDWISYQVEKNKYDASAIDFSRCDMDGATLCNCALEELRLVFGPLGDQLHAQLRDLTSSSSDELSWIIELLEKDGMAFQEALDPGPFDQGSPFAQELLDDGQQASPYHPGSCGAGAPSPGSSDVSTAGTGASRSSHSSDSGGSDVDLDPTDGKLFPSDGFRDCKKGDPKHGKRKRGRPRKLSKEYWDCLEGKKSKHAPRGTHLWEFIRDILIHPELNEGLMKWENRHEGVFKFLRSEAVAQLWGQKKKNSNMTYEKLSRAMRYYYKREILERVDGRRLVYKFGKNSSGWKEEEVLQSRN
# How it was run: as §1
# [18] = target: CRX (Homo sapiens, UniProt O43186 1-299); details: protein: recombinant; tags: N-terminal GST; dsDNA, one strand shown
# CRX, sequence (O43186 whole entry): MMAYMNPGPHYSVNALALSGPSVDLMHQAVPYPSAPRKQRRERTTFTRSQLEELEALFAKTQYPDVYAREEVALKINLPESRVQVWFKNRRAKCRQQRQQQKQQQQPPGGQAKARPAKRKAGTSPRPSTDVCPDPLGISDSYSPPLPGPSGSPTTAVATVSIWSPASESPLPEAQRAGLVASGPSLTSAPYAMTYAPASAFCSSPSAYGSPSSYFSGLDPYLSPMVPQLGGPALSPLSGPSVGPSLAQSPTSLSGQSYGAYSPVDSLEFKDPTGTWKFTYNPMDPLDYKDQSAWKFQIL
# How it was run: as §1
# [19] = target: ETV1 (Homo sapiens, UniProt P50549 1-477); details: protein: recombinant; tags: N-terminal GST; dsDNA, one strand shown
# ETV1, sequence (P50549 whole entry): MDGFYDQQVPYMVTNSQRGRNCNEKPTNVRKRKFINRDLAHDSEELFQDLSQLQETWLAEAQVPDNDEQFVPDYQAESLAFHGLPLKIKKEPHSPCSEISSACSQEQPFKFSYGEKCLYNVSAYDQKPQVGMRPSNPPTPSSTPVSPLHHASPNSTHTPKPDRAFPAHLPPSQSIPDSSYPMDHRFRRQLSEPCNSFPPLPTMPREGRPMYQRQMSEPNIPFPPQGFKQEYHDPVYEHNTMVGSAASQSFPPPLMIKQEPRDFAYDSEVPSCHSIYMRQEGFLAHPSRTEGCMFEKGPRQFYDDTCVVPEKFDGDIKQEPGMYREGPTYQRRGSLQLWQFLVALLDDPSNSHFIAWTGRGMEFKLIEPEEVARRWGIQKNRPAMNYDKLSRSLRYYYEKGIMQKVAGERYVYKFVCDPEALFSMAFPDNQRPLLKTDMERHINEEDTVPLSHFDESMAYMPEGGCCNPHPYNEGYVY
# How it was run: as §1
sequence,measurement,setting,value
TCTTTA,binding signal,[1],"1.22 fold enrichment (6-mer frequency, TF over GST control)"
same,binding signal,[2],"1.25 fold enrichment (6-mer frequency, TF over GST control)"
same,binding signal,[3],"1.33 fold enrichment (6-mer frequency, TF over GST control)"
same,binding signal,[4],"1.29 fold enrichment (6-mer frequency, TF over GST control)"
same,binding signal,[5],"1.31 fold enrichment (6-mer frequency, TF over GST control)"
same,binding signal,[6],"1.25 fold enrichment (6-mer frequency, TF over GST control)"
same,binding signal,[7],"1.32 fold enrichment (6-mer frequency, TF over GST control)"
same,binding signal,[8],"1.21 fold enrichment (6-mer frequency, TF over GST control)"
same,binding signal,[9],"1.27 fold enrichment (6-mer frequency, TF over GST control)"
same,binding signal,[10],"1.22 fold enrichment (6-mer frequency, TF over GST control)"
same,binding signal,[11],"1.16 fold enrichment (6-mer frequency, TF over GST control)"
same,binding signal,[12],"1.5 fold enrichment (6-mer frequency, TF over GST control)"
same,binding signal,[13],"1.22 fold enrichment (6-mer frequency, TF over GST control)"
same,binding signal,[14],"1.21 fold enrichment (6-mer frequency, TF over GST control)"
same,binding signal,[15],"1.3 fold enrichment (6-mer frequency, TF over GST control)"
same,binding signal,[16],"1.31 fold enrichment (6-mer frequency, TF over GST control)"
same,binding signal,[17],"1.36 fold enrichment (6-mer frequency, TF over GST control)"
same,binding signal,[18],"1.93 fold enrichment (6-mer frequency, TF over GST control)"
same,binding signal,[19],"1.25 fold enrichment (6-mer frequency, TF over GST control)"
